Measurements as given in ChEMBL document CHEMBL4513216, “Probing the Open Global Health Chemical Diversity Library for Multistage-Active Starting Points for Next-Generation Antimalarials” (ACS Infect Dis, 2020).
About 2,100 (3.2%) of roughly 65,000 compounds showed an effect of 50% or more. The median lay at about -52%. The sample holds strong results, similar compounds and a random draw of the others, so the mix is not that of the screen.

System: Plasmodium falciparum
Assay: Screen against P. falciparum Asexual Blood Stage (ABS), at 5uM
Assay type: functional, Dd2
Conditions: tested at 5 uM

| SMILES | INHIBITION [%] |
| --- | --- |
| Cc1nc(C(=O)N2CCOCC2)cc(N2CCC(C(N)=O)CC2)n1 | -45.2 |
| CCc1c(C)sc2c1c(N)nc(=O)n2CCCN(C)C | -147 |
| O=C1CC(CNc2cncc(Cl)n2)c2ccccc2N1 (stereo not given) | 66.1 |
| CSCC(C)N(C)C(=O)c1nn(-c2ccc(F)cc2C)cc1O (stereo not given) | -118 |
| N#Cc1cccnc1NCCc1cc(F)cc2c1OCOC2 | -127 |
| COc1cccc(CCC2CCCN(Cc3ncc[nH]3)C2)c1 (stereo not given) | 22 |
| CCN1CCc2nc(N3CCOCC3)nc(NC(C)C)c2C1 | 16.7 |
| O=C([C@@H]1CC[C@@H]2[C@@H](CCN2Cc2ccoc2)O1)N1CCCC1 | -94.6 |
| COc1cccc(-c2cc(NCCN(C)C)nc3[nH]ccc23)n1 | 53.1 |
| Cc1cc(C)n(CC(=O)NC(Cc2ccsc2)c2ccccn2)c(=O)n1 (stereo not given) | -151 |
| O=C(c1ccsc1)N1C[C@@H]2OCCN(CCN3CCCC3)[C@@H]2C1 | -116 |
| c1cc(CCN2CCC(NCc3ccsc3)CC2)ccn1 | -8.86 |
| c1ccc(-c2noc(CCCN3CCCC3Cn3cccn3)n2)cc1 (stereo not given) | 31.8 |
| Cc1ccc(CN(C)C(=O)CNC(C)(C)c2noc(C(C)(C)C)n2)o1 | -62.5 |
| Cc1nccn1CCC1CCCCN1Cc1ccc(O)cc1Cl (stereo not given) | 24.6 |
| Nc1ncccc1C(=O)NCc1cccc(Cl)c1 | -96.4 |
| CC(C)(C)n1nc(C2CC2)cc1C(=O)NC1CCN(CC(N)=O)CC1 | -56.9 |
| CNC(=O)NC(=O)CN1CCCC(Cc2ccccc2OC)C1 (stereo not given) | -87.4 |
| O=C(C(CNCc1cccs1)c1ccccc1)N1CCOCC1 (stereo not given) | 7.93 |
| CCn1ncnc1CN1CCc2[nH]cnc2C1Cc1ccccc1 (stereo not given) | -61.6 |
| Cn1ccnc1CN1CCC2(CC1)CC(Oc1cccnc1)C2 | -85.4 |
| CCC1=NC2(CCC(C(=O)Nc3ccc(C)nc3)CC2)C(=O)N1C (stereo not given) | -28.2 |

| SMILES | INHIBITION [%] |
| --- | --- |
| COc1cccc(CNCCNS(=O)(=O)Cc2ccccc2)c1 | 55.5 |
| Cc1nc(CN2CCCC(NCCOc3ccccc3)C2)no1 (stereo not given) | -55.9 |
| NCCc1nc(N[C@@H](CO)c2ccccc2)c2ccccc2n1 | -39.4 |
| COCCN(CC1CCCN(C2Cc3ccccc3C2)C1)C(=O)CO (stereo not given) | 59.9 |
| O=C(c1ncoc1C1CC1)N1CCCN(CCCc2ccccc2)CC1 | 69.7 |
| COc1ccc(-c2ccc(C3CNCCO3)nc2)cc1 (stereo not given) | 65 |
| Cc1noc(C)c1CNC(=O)N1CCC(OCC2CC2)CC1 | -65.8 |
| CN(CC(=O)Nc1cnn(-c2ccccc2S(C)(=O)=O)c1)C1CC1 | -85.55 |
| OC1CCN(c2ccnc(NCCc3ccccc3Cl)n2)CC1 | -50.8 |
| COc1ccc2[nH]nc(CN3CCC(C(C)N(C)C)CC3)c2c1 (stereo not given) | 64.4 |
| CCCc1cc(N2CCC(NCC3(O)CCCCC3)CC2)nc(C)n1 | 8.94 |
| O=c1[nH]nc2c(N3CCOCC3)nccn12 | -25.9 |
| CCN(C(=O)CN1CCCC1c1ccc(OC)cc1)c1ccccc1 (stereo not given) | 18.8 |
| Cc1ccc(C(=O)N2CCc3ncnc(-c4cnn(C)c4)c3CC2)o1 | -34.2 |
| Cn1c(CCC(=O)N2CCCC3(CC2)CNC(=O)O3)nc2cccnc21 (stereo not given) | -38.1 |
| Clc1cccc(C(CNCc2ccccn2)N2CCOCC2)c1 (stereo not given) | 53.1 |
| Cc1cc(CN(C)Cc2csc(-c3cccs3)n2)n[nH]1 | -130 |
| Brc1csc(-c2noc(C3COCCO3)n2)c1 (stereo not given) | -301 |
| CC(C)N(C)Cc1cnc2n1CCN(C(=O)Cc1ccccn1)C2 | -6.41 |
| COCc1nn(C(C)C)c2c1CCN(Cc1ccc(C)o1)C2 | -31 |
| CCN(CC)CC1CN(Cc2ccco2)Cc2nccn2C1 (stereo not given) | -52.4 |
| c1ccc(OCCNC2CCN(c3ncccn3)CC2)cc1 | -15.2 |

| SMILES | INHIBITION [%] |
| --- | --- |
| CCC(C)N(Cc1cccnc1)C(=O)c1ccc(F)c(O)c1 (stereo not given) | -68.4 |
| O=S(=O)(c1cccs1)N1CC[C@@H](O)[C@@H]1Cc1ccncc1 | -17 |
| Cc1nc[nH]c1-c1nccn1CCN1CCOC1=O | -38.9 |
| CN(C)c1nc(N)nc(CN2CCCC2c2ccsc2)n1 (stereo not given) | 26.9 |
| CCO[C@H]1CO[C@@]2(CCCN(Cc3scnc3C)C2)C1 | -22.6 |
| Cn1nccc1C(=O)N1CCCN(CCCc2ccccc2)CC1 | -14.1 |
| c1ccc(-n2nnnc2CNCC2CCCN2c2cccnn2)cc1 (stereo not given) | -59.9 |
| Cc1ccc(C(=O)NCCCNc2ccc(C(F)(F)F)cn2)cc1 | 35.4 |
| Cc1cc2c(N3CCC(N(C)CCc4cnn(C)c4)CC3)ncnc2s1 | -30.9 |
| Nc1cc(-c2cc(O)cc(C(=O)O)c2)c2cc[nH]c2n1 | -9.72 |
| Cc1ccc(-c2noc(CN3CCc4cncnc4C3)n2)cc1 | 59.7 |
| Cc1ccc(CN2CCC3(C2)C(=O)N(CC2CC2)c2ccccc23)s1 (stereo not given) | -74.8 |
| Cc1ccc2nc(C)cc(NCCNS(=O)(=O)c3cn(C)nc3C)c2c1 | 47.8 |
| O=C(NCCCN1CCOCC1)C(OC1CCCC1)c1ccccc1 (stereo not given) | 53.1 |
| CC(C)NC(=O)C1CCN(C(C)C(=O)N2CCc3sccc3C2)CC1 (stereo not given) | -14.7 |
| CN(C(=O)Cc1ccccc1F)C1CCN(c2ccccn2)CC1 | -73.8 |
| CCc1cccc(N2CCC(NC(=O)C3CCC3)CC2)c1 | -52.2 |
| COc1ccccc1CN1C[C@@H]2COC[C@]2(COc2cccnc2)C1 | 52.9 |
| OC(CNc1nc(C2CCCC2)nc2c1CCNCC2)C(F)(F)F (stereo not given) | 64.6 |
| CC(NC(=O)N1CCCN(Cc2cccs2)CC1)c1cccnc1 (stereo not given) | -63.5 |
| c1cc(NCc2ccncc2)nc(C2CCCNC2)c1 (stereo not given) | -2.22 |
| CCc1nc2n(n1)CC(NCc1nnc(C(C)C)o1)CC2 (stereo not given) | -107 |

| SMILES | INHIBITION [%] |
| --- | --- |
| Cc1cc(C[C@@H]2CCC[C@H]2NCc2ccccc2C(F)(F)F)on1 | 15.6 |
| O=C(O)Cn1ccc(=O)c2ccccc21 | -123 |
| Cn1cc(N2CCC3(CCCN(Cc4ccc(F)cc4)C3)C2=O)cn1 (stereo not given) | -69.1 |
| c1ccc(CCNC2CCc3ncnn3C2)nc1 (stereo not given) | -209 |
| Cc1cc(NC(=O)CN(c2ccccc2)C(C)C)on1 | -5.31 |
| Cc1cccnc1C(Cc1ccsc1)NC(=O)Cn1cccnc1=O (stereo not given) | 4.78 |
| Cn1ccc(NC(=O)CN2C[C@@H]3CC[C@H]2CN(Cc2ccccn2)C3)n1 | -21.7 |
| Cc1cccc(CN2CCOC(C)(C(=O)N3CCOCC3)C2)n1 (stereo not given) | -28.9 |
| CCOCC1c2c(cnn2C)CCN1C(=O)c1ccncn1 (stereo not given) | -224 |
| CC(C)N1CC[C@H]2[C@H](C[C@@H](Cn3cccn3)N2c2nccs2)C1 | 66.3 |
| Cc1cc(N2CCC(c3ncc[nH]3)CC2)nc(N)n1 | -25.6 |
| c1cnn(CC2CCCN2Cc2cn3ccsc3n2)c1 (stereo not given) | 64.9 |
| Fc1ccc(Nc2ccc(C3CCN(Cc4ncc[nH]4)CC3)nc2)nc1 | 63.1 |
| Cc1cc(N2CCN(C(=O)c3cc(Cl)c[nH]3)CC2)nc(C(C)C)n1 | 13 |
| O=C(c1cccc(-n2cccn2)c1)N1CCCOC(CN2CCCC2)C1 (stereo not given) | 53.4 |
| NC1CCCCN(Cc2ccccc2CS(=O)(=O)c2ccccc2)C1 (stereo not given) | 55.9 |
| COc1ccc(CN2C[C@H]3CN(c4ccsc4)C(=O)[C@H]3C2)cc1 | -68.6 |
| COc1cc(Cl)c(CN2CCC(C(N)=O)C2)cc1Cl (stereo not given) | 7.24 |
| O=C([C@H]1C[C@@H]2CCN(c3cccc(F)c3)C[C@H]2O1)N1CCCC1 | -20.3 |
| CC(C)CNC(=O)c1nc(COc2ccc3c(c2)OCO3)no1 | -58.7 |
| CN(Cc1cccnc1)[C@@H]1CN(Cc2cnn(C)c2)[C@@H]2CCCO[C@H]12 | -11.9 |
| O=C(N1CCc2ccccc2CC1)C1(O)Cc2ccccc2C1 | 58.7 |

| SMILES | INHIBITION [%] |
| --- | --- |
| Cn1nc(N2CCCC(C(=O)Nc3nc4ccccc4[nH]3)C2)ccc1=O (stereo not given) | -105 |
| c1cnnc(N2CCCC(NCc3nc(-c4ccco4)no3)C2)c1 (stereo not given) | -78.3 |
| COCc1nn(CC2CC2)c2c1CN(Cc1ccco1)CC2 | -53.2 |
| COc1ccc(CN2C[C@H]3CN(Cc4ccncc4)C(=O)[C@H]3C2)cc1 | -22.1 |
| CC(C)N(C)Cc1cnc2n1CCN(C(=O)Cc1ccsc1)C2 | -45.1 |
| CC(C)NC(=O)NCC1(COc2cnccn2)C[C@@H](O)[C@@H](O)C1 (stereo not given in full) | -54.9 |
| COCCN(Cc1cnn(C)c1)c1nc2c(s1)c(C)nn2C | -50.7 |
| COCCCn1ccc(NC(=O)NCCCn2ccnc2)n1 | -58.9 |
| COc1ccc(NC2(C(=O)N3CCn4cncc4C3)CCCC2)cc1 | -27.6 |
| Cc1cccc(N2CCOCC3(C2)CN(c2ccoc2)C(=O)CO3)n1 (stereo not given) | 66.9 |
| Cc1nc(CN2CCN(C3CCOC3)Cc3cccnc32)cs1 (stereo not given) | -78.6 |
| CCc1cc(C(=O)N2CCCC(Cc3ccc(NC)nn3)C2)on1 (stereo not given) | -89.6 |
| COC[C@]1(O)CCN(c2cc(C3CC3)ncn2)CC1(C)C | -106 |
| O=C(Nc1ccccc1Cn1cccn1)N1CCCC(N2CCCC2)C1 (stereo not given) | -31.7 |
| O=S(=O)(N1CCCC1)N1CC[C@H](c2ccccc2)[C@H]2NCCCC[C@H]21 | 48.5 |
| Cc1nc(CN2CCCC(CCc3c(F)cccc3F)C2)c[nH]1 (stereo not given) | 43.1 |
| Cn1cc(CN(Cc2ccccn2)Cc2ccccc2Cl)cn1 | -31.1 |
| O=C1CCC2(CCN(Cc3ccc(F)cc3Cl)CC2)CN1CCO | -54 |
| CCC(N)c1ccccc1OCC(=O)N1CCCC1 (stereo not given) | 52.5 |
| Cc1cnn(CC2CN(Cc3cccc(OC(C)C)c3)CCO2)c1 (stereo not given) | 35.5 |
| Cc1cc(C(=O)N2CCC(N3CCNC3=O)CC2)nn1C(C)(C)C | -59.8 |
| O=S(=O)(c1cccs1)N1Cc2nc(CN3CCCC3)oc2C1 | -84.5 |
